Our source for the outcome values is PubChem BioAssay (NCATS).

Activity calls are given as the source filed them. Calls come from the whole dose curve; as a rule, active = well fitted curve in the direction sought with a large enough effect; inconclusive = small, poorly fitted or top-dose-only effect, or another doubt; inactive = no such curve, though single readings can be large or run the other way.

This test is described as follows: Cellular Toxicity (caspase-3) HUV-EC-C (AID 656). Conditions: HUV-EC-C cells, caspase-3 activation (apoptosis), vehicle = 0, 100 µM tamoxifen = 100%; series mostly up to 92.2 µM. An excerpt: NIH Chemical Genomics Center [NCGC]
NIH Molecular Libraries Screening Centers Network [MLSCN]
National Institutes of Environmental Health Sciences [NIEHS]
National Toxicology Program [NTP]
We have developed a 1536-well cell-based assay for quantitative high throughput screening (qHTS) against a number of cell lines to determine in vitro caspase 3/7 of small molecules. This particular assay uses the HUV-EC-C cell line which is derived from normal human vascular endothelial cells.
NCGC Assay Protocol Summary:
The Caspase-Glo 3/7 assay (Promega) is a homogeneous method to measure caspase-3 and caspase-7 activities in cultured cells. The quantitation of caspase 3/7 activity is based on the cleavage of a peptide-aminoluciferin substrate. After caspase cleaves the substrate the free aminoluciferin is liberated and serves as the substrate of luciferase, which generates the light. The luminescent signal is proportional to amount of caspase 3/7 activity present.
Using the Caspase-Glo 3/7 assay, the amount of caspase 3/7 activity was measured in the HUV-EC-C cell line with complete culture medium following compound treatment for 16 hours. The assay was performed in opaque white 1536-well plates. In the screen, tamoxifen and doxorubicin were used as positive controls. Library compounds were measured for their ability to cause the activation of caspase 3/7 in the cell line, as reflected by an increase in luminescence signal, in a concentration-dependent manner. Data were normalized to the controls for basal activity (DMSO only) and 100% stimulation (100 uM tamoxifen). AC50 values were determined from concentration-response data modeled with the standard Hill equation.
qHTS protocol for caspase 3/7 assay in HUV-EC-C cell line
[Step] [Parameter] [Value] [Description]
1. Reagent; 5 uL; 1000 HUV-EC-C cells/well
2. Time; 5 hr; 37 °C incubation
4. Controls; 23 nL; Tamoxifen 0.23 uM to 100 uM & doxorubicin 7.0 pM to 100 uM
5. Time; 16 hr; 37 °C incubation
6. Reagent; 5 uL; Caspase-Glo 3/7 reagent
7. Time; 20 min; Room Temperature
8. Detection; Luminescence; Viewlux plate reader
Keywords: caspase 3/7, apoptosis, HUV-EC-C cell line, luminescence, NTPHTS, NTPHTS_NCGC, NIEHS, EPA, DSSTox, MLSMR, MLSCN, NIH Roadmap, qHTS, NCGC
Consider `Nc1nc2ccc([N+](=O)[O-])cc2s1`, for which the molecule was called inactive.

In the case of `COc1cc(/C=C/C(=O)CC(=O)/C=C/c2ccc(O)c(OC)c2)ccc1O`, the molecule was classed as inactive.

On to `O=C1CN(/N=C/c2ccc([N+](=O)[O-])o2)C(=O)N1`, for which the molecule was classed as inactive.

On to `NCCO`, for which the result was inactive.

Consider `CN(C)CCC(c1ccc(Cl)cc1)c1ccccn1` (centres undefined), for which the molecule was classed as inactive.

As to `CC(C)NCC(O)COc1cccc2ccccc12` (centres undefined), the result was inactive.

For `CN(C)c1ccc(N=NS(=O)(=O)O)cc1`, the result was inactive.

For `Nc1ccc([N+](=O)[O-])cc1O`, the result was inactive.

As for `Nc1ccc(O)c(C(=O)O)c1`, the molecule was called inactive.

`COc1cc(CNC(=O)CCCC/C=C/C(C)C)ccc1O`: the call was inactive.

With `C#C[C@]1(O)CC[C@H]2[C@@H]3CCc4cc(O)ccc4[C@H]3CC[C@@]21C`, the molecule was called inactive.

On to `c1ccc2sc(SSc3nc4ccccc4s3)nc2c1`, for which the result was inactive.

With `CCCCCCCCCCCCCCCCCC(=O)O`, the molecule was classed as inactive.

As for `S=c1[nH]c2ccccc2s1`, the outcome was inactive.

As to `O=C(O)c1cc(O)c(O)c(O)c1`, the outcome was inactive.

With `CN(C)c1ccc(C(=C2C=CC(=[N+](C)C)C=C2)c2ccccc2)cc1`, the molecule was classed as inactive.

For `Nc1ccc(O)c([N+](=O)[O-])c1`, the molecule was called inactive.

In the case of `CN1CCC[C@H]1c1cccnc1`, the call was inactive.

For the molecule `CC1(C)S[C@@H]2[C@H](NC(=O)[C@H](N)c3ccccc3)C(=O)N2[C@H]1C(=O)O`, the result was inactive.

As for `O=c1cc(-c2ccccc2)oc2ccccc12`, the result was inactive.

Turning to `Oc1ccccc1O`, the call was inactive.

On to `c1cnc2c(c1)ccc1cccnc12`, for which the result was inactive.

For `CCCOC(=O)c1ccc(O)cc1`, the call was inactive.

For the molecule `O=C(O)/C=C\C(=O)O`, the result was inactive.
